Assay outcomes deposited in PubChem BioAssay by National Center for Advancing Translational Sciences (NCATS).
A selection: hits, their analogues and other compounds. The true share with any hit is near 11%.
HEK293 tox = Cytotoxic Profiling in HEK 293 Cell Line of Diverse Libraries Using Quantitative High-Throughput Screening | HEK 293 viability, ATP luminescence (CellTiter-Glo), 48-72 h | Potency, µM (series often up to 115 µM), for inactives: top-dose activity change, negative = cytotoxicity, usual class: inhibitors | 94,000 tested, 6.6% active | AID 1345083, 2018; further: nearly all actives have a fitted effect of over 60% in size
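Cells seeded first (HEK 293, 250 cells/well), then compound added by pintool. Incubation ran 48 or 72 hr at 37 degree Celsius. CellTiter-Glo was added and luminescence imaged after 10 min at room temperature.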
NIH3T3 tox = Cytotoxic Profiling in NIH 3T3 Cell Line of Diverse Libraries Using Quantitative High-Throughput Screening; Potency, µM (series often up to 96.7 µM), without a hit: at the highest dose activity change, negative = cytotoxicity, most hits filed as inhibitors; 94,000 tested, 4.3% active; NIH 3T3 viability, CellTiter-Glo ATP luminescence, 48-72 h; further: nearly all actives have a fitted effect of over 55% in size
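First NIH 3T3 cells are plated at 400 cells/well; next compound is pinned in; then plates incubate 48 or 72 hr at 37 °C; finally CellTiter-Glo is added and luminescence read after 10 min.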
FLuc inh = Firefly luciferase inhibition profiling of diverse chemical library using quantitative high-throughput screening. purified P. pyralis luciferase, luminescence, biochemical. 76,000 tested, 2.5% active. Potency, µM (top dose mostly 115 µM), most hits filed as inhibitors. Luciferin 4-monooxygenase (Photinus pyralis), P08659. AID 1347043, 2019; further: nearly all actives have a fitted effect of over 65% in size
Target sequence (P08659 whole entry, looked up): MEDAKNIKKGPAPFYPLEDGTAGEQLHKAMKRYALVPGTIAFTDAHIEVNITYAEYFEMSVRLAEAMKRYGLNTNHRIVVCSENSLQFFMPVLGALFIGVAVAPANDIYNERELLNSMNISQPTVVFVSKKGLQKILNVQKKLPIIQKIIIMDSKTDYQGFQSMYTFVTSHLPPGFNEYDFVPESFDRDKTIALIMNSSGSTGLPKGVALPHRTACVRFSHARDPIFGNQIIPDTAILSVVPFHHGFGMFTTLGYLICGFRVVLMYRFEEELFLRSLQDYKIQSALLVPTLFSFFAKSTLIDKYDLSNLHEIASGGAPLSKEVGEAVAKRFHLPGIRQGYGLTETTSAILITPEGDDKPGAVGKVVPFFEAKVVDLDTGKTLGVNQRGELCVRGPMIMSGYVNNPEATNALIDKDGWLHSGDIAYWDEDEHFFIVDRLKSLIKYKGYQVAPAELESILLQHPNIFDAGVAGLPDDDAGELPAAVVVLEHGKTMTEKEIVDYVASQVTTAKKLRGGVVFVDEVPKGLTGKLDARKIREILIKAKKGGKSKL
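Luminescence read by CCD imager after adding enzyme (10nM final) to wells holding compound, titrated in qHTS. Substrates 10uM each D-luciferin and ATP; buffer 50mM Tris acetate pH 7.5, 10mM Mg acetate, Tween-20, BSA.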
NPR1 antag = Natriuretic polypeptide receptor (hNpr1) antagonism - Primary qHTS; Potency, µM (top dose mostly 46.3 µM), without a hit: at the top dose activity change, negative = inhibition, actives largely listed as inhibitors; Atrial natriuretic peptide receptor 1 (Homo sapiens), P16066; 76,000 tested, 1.6% active; HEK293 hNpr1 GloSensor cGMP, ANP-stimulated luminescence; calls by dose curve; further: nearly all actives have a fitted effect of over 60% in size
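Compound pre-incubated 30 min at room temperature on GloSensor-loaded HEK293 cells stably carrying hNpr1 and the pGS-40F cGMP biosensor. Stimulation uses hNppA at 0.1 nM final; luminescence is taken at baseline and 20 min post-agonist.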
Active calls of the source: *; [ ] = another dose, or the depositor's remark. Unless noted, the call rests on the fitted dose curve; in most records, active means well fitted curve in the direction sought with a large enough effect; inconclusive means small, poorly fitted or top-dose-only effect, or another doubt; inactive means no such curve, though single readings can be large; an effect the other way counts as inactive or inconclusive. On the % scale 0 is the no-effect control and ±100 the full control effect; potency means the concentration at half of the fitted maximal effect.

What do the screens show for `Cc1noc(C)c1-c1cc2cc(C(C)C)oc2c(NCc2cccnc2)n1`?
HEK293 tox: inconclusive; NIH3T3 tox: inconclusive; FLuc inh: inactive; NPR1 antag: 1.7%[70.6 µM]

How did COc1ccc(F)cc1-c1ccc(CN2CCCCC2C(=O)NC2CCC2)cc1 (stereo not drawn) do in these assays?
HEK293 tox: 35.5µM*; NIH3T3 tox: inconclusive

How did CC(=O)NCCCC(=O)N1C2CCC1CN(c1ccc(C(F)(F)F)cc1)C2 do in these assays?
HEK293 tox: -28.8%; NIH3T3 tox: inconclusive

Results for CC(=O)NC1CCN(c2nc3ncccc3o2)C1 (stereo not drawn) ?
HEK293 tox: 2.7%[172 µM]; NIH3T3 tox: -0.7%[138 µM]

How did Cc1nn(-c2ccccc2)c2c1C(C1CC1)N(C1CCCN(C(=O)c3ccc(F)cc3)C1)C2=O (stereo not drawn) do in these assays?
HEK293 tox: 31.6µM*; NIH3T3 tox: inconclusive

Results for CCCc1noc(-c2ccn3c(CNC(=O)Cc4ccccc4Cl)nnc3c2)n1 ?
HEK293 tox: -0.1%; NIH3T3 tox: -12.9%; FLuc inh: inactive; NPR1 antag: 3.8%

Results for CS(=O)(=O)N1CCCN(CC2CCCCC2)CCNC(=O)CC1c1ccccc1 (stereo not drawn) ?
HEK293 tox: -17.2%; NIH3T3 tox: -10.5%; FLuc inh: inactive; NPR1 antag: -3.6%

Results for Cn1ncc2c(C(=O)NCC3CC3)cc(-c3cccc(C(F)(F)F)c3)nc21 ?
HEK293 tox: inactive; NIH3T3 tox: -0.4%

Results for O=C1NC2(CCN(Cc3ccsc3)CC2)COc2ccccc21 ?
HEK293 tox: 63.1µM*; NIH3T3 tox: inconclusive; FLuc inh: inactive; NPR1 antag: -16.6%[70.6 µM]

Results for CSc1cccc(NC(=O)C2CCN(c3cnc4nccnc4c3)CC2)c1 ?
HEK293 tox: 8.91µM*; NIH3T3 tox: 6.31µM*; FLuc inh: inactive; NPR1 antag: -2.4%

What do the screens show for `CN(C)c1ccc(-c2noc([C@@H]3CCCN3CC3CCCCC3)n2)cn1`?
HEK293 tox: inconclusive; NIH3T3 tox: 79.4µM*; FLuc inh: 35.5µM*; NPR1 antag: inconclusive

How did Cc1ccccc1S(=O)(=O)N1CCC(CCC(=O)O)CC1 do in these assays?
HEK293 tox: -0.5%; NIH3T3 tox: inactive; FLuc inh: inactive; NPR1 antag: -0.9%

Results for O=C(NCc1ccc(F)cc1F)c1cc2n(n1)CC(c1ccc3c(c1)OCO3)OC2 (stereo not drawn) ?
HEK293 tox: inconclusive; NIH3T3 tox: inconclusive; FLuc inh: inactive; NPR1 antag: -23.4%

What do the screens show for `C#CCNC(=O)[C@@H]1Cc2cn(CC3CC3)c3cccc(c23)[C@H](CC(C)C)N1`?
HEK293 tox: 70.8µM*; NIH3T3 tox: 44.7µM*; FLuc inh: inactive; NPR1 antag: -12.9%[70.6 µM]

How did CC(C)Oc1cccc(-c2ccc(C(=O)N(C)C)cc2)c1 do in these assays?
HEK293 tox: 35.5µM*; NIH3T3 tox: inconclusive; FLuc inh: inconclusive; NPR1 antag: -2.0%

Results for CN1CCN(c2cc(=O)c3ccnc(-c4ccccc4O)c3o2)CC1 ?
HEK293 tox: -5.5%[172 µM]; NIH3T3 tox: 22.4µM*; FLuc inh: inactive; NPR1 antag: -7.0%[70.6 µM]

Results for COC(=O)CNC(=O)C1CCCN1Cc1ccc(-c2cncnc2)cc1 (stereo not drawn) ?
HEK293 tox: -13.2%; NIH3T3 tox: inconclusive

How did COc1ccccc1CN1Cc2[nH]cnc2C[C@H]1c1nc(-c2cccc(C)c2)no1 do in these assays?
HEK293 tox: 63.1µM*; NIH3T3 tox: 70.8µM*; FLuc inh: inactive; NPR1 antag: -26.2%[70.6 µM]

How did CN1CCN(c2ccc(-c3noc([C@@H]4CCCN4CCCc4ccccc4)n3)cn2)CC1 do in these assays?
HEK293 tox: inconclusive; NIH3T3 tox: 39.8µM*; FLuc inh: inactive; NPR1 antag: 4.0%[70.6 µM]

What do the screens show for `CC(C)c1cccc(-c2cc(NCc3ccccn3)nc3[nH]ccc23)n1`?
HEK293 tox: 44.7µM*; NIH3T3 tox: inconclusive; FLuc inh: inconclusive; NPR1 antag: -4.5%

How did O[C@H]1CC[C@@H](Cc2cc(-c3ccc(F)cc3)on2)O[C@@H]1CNCc1ccncc1 do in these assays?
HEK293 tox: -21.2%[172 µM]; NIH3T3 tox: -18.0%[174 µM]; FLuc inh: inactive; NPR1 antag: -13.2%[70.6 µM]

How did COc1ccc(N2CCN(C(=O)c3ccc4c(c3)N(C)C3CCCCN3C4=O)CC2)cc1 (stereo not drawn) do in these assays?
HEK293 tox: inconclusive; NIH3T3 tox: 0.7%; FLuc inh: inactive; NPR1 antag: 8.0%

What do the screens show for `CCN1c2cc(C(=O)N3CCN(c4ccc(F)cc4)CC3)ccc2C(=O)N2CCCCC21` (stereo not drawn)?
HEK293 tox: 44.7µM*; NIH3T3 tox: -22.5%; FLuc inh: inactive; NPR1 antag: 7.2%

What do the screens show for `COc1ccc(Cl)cc1-c1ccc2c(c1)C(=O)N1CCN(C(=O)COc3ccccc3)C[C@@H]1C(=O)N2`?
HEK293 tox: inconclusive; NIH3T3 tox: inconclusive; FLuc inh: inactive; NPR1 antag: -14.8%

Results for COCCNC(=O)c1nc2c(o1)CCN(Cc1cc(C)cc(F)c1)CC2 ?
HEK293 tox: inconclusive; NIH3T3 tox: inconclusive; FLuc inh: inactive; NPR1 antag: -11.3%[70.6 µM]

What do the screens show for `O=C(NCc1cccs1)C1CCCN(Cc2cccc(-c3cccs3)c2)C1` (stereo not drawn)?
HEK293 tox: 44.7µM*; NIH3T3 tox: 39.8µM*

How did Cc1cc(C)cc(-c2ccc(CN3CCCC(NC(=O)c4ccccc4F)C3)cc2)c1 (stereo not drawn) do in these assays?
HEK293 tox: 79.4µM*; NIH3T3 tox: inconclusive

Results for Cc1ccccc1C(=O)N1CCC2(CC1)C(=O)N(c1cccc(F)c1)C2c1ccccc1 (stereo not drawn) ?
HEK293 tox: 25.1µM*; NIH3T3 tox: 35.5µM*

What do the screens show for `CNC(=O)CCn1ncc2cc(OC3CCc4cccc(-c5ccc(O)c(F)c5)c43)ccc21` (stereo not drawn)?
HEK293 tox: inconclusive; NIH3T3 tox: 39.8µM*; FLuc inh: inactive; NPR1 antag: 1.7%

What do the screens show for `COc1cccc(CN2CCOC3(CCN(Cc4ccc(Cl)cc4)CC3)C2=O)c1`?
HEK293 tox: inconclusive; NIH3T3 tox: inconclusive; FLuc inh: inactive; NPR1 antag: inconclusive

Results for CCC1(N2CCN(S(=O)(=O)c3ccc(Cl)cc3C)CC2)CCN(C(=O)C(C)C)C1 (stereo not drawn) ?
HEK293 tox: inconclusive; NIH3T3 tox: inconclusive; FLuc inh: inactive; NPR1 antag: inconclusive

How did CN1CCC(OC2CCN(S(=O)(=O)c3ccccc3C(F)(F)F)CC2)CC1 do in these assays?
HEK293 tox: -10.5%; NIH3T3 tox: -30.8%; FLuc inh: inactive; NPR1 antag: -3.9%
